An excerpt weighted towards active compounds, which were near 5.7% of everything screened.
KB-V1 MDR tox = qHTS assay for MDR1-selective chemotherapeutics: Primary screen using the drug-selected MDR subline cells KB-V1. KB-V1 MDR cells viability, CellTiter-Glo, 72 h. Potency, µM (doses to about 46.1 µM), usual class: cytotoxic. actives 3.4% (n = 400,000); further: potency means the concentration at half of the fitted maximal effect; nearly all actives have a fitted effect of over 60% in size
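In this primary screen, KB-V1 cells overexpressing P-gp are incubated with library compounds (lowest to highest concentration) for 72 h at 37 degrees C before a luminescent ATP viability read.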
A549 tox-1 = Nrf2 qHTS screen for inhibitors: counterscreen for cytotoxicity; AID 504648, 2011; Potency, µM (titrated, usually from 46 µM), inactives show top-dose activity change, negative = cytotoxicity, hits mostly inhibitors; A549 ARE-Fluc cells, CellTiter-Fluor viability, 18-24 h; actives 0.16% (n = 390,000); further: potency means the concentration at half of the fitted maximal effect
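A549 ARE-Fluc cells in 5% FBS OPTI-MEM, 5000 cells/well, rested 2 h then exposed to compounds in concentration-response for 18-24 h at 37 °C. Viability by CellTiter-Fluor fluorescence (Ex 405/Em 525) after 30 min; luciferase luminescence (BugLite, 15 min, RT) read afterwards.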
PI4K2A inh = qHTS for small molecular inhibitors of PI4K2A | actives 0.13% (n = 420,000) | purified PI4K2A, ADP-Glo luminescence, 1 h; hits give low values | Phosphatidylinositol 4-kinase type 2-alpha (Homo sapiens), Q9BTU6 | activity change, negative = inhibition, % at 76.9 µM; in the data active means activity change below about -50%; inconclusive means mostly about -30% to -49%;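 further: -100% = wells without enzyme as full effect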
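PI4K2A activity was measured by ADP-Glo luminescence: enzyme (4 ug/mL stock) and phosphatidylinositol (1.2 mM stock) in Tris pH 7.5/MgCl2/EGTA/Triton X-100 buffer were reacted with ATP (300 microM stock) for one hour at ambient temperature.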
KB-3-1 tox = qHTS assay for MDR1-selective chemotherapeutics: Primary screen using the parental adenocarcinoma cell KB-3-1; KB-3-1 viability, CellTiter-Glo ATP luminescence, 72 h; Potency, µM (titrated, usually from 46.1 µM), most hits filed as cytotoxic; actives 1.4% (n = 400,000); further: potency means the concentration at half of the fitted maximal effect; nearly all actives have a fitted effect of over 60% in size
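KB-3-1 cells, DMEM (no phenol red) + 10% FBS; compound by pin transfer, 72 h, 37 °C. Readout: CellTiter-Glo luminescence after 10 min. Data normalized, curve-fitted.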
Nrf2 block = Nrf2 qHTS screen for inhibitors; A549 ARE-Fluc reporter, luciferase luminescence, 18-24 h; actives 2.1% (n = 360,000); Potency, µM (doses to about 46 µM), without a hit: top-dose activity change, negative = inhibition, hits mostly inhibitors; further: potency means the concentration at half of the fitted maximal effect; nearly all actives have a fitted effect of over 60% in size
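Concentration-response testing used A549 ARE_Fluc cells at 5000 cells/well. Following an 18-24 h compound incubation, viability was read by fluorescence (Ex 405/Em 525) and luciferase output by luminescence.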
Giardia kill = Small Molecules that selectively kill Giardia lamblia: qHTS; Giardia lamblia trophozoite viability; activity change, % at 7.66 µM, hits read low; actives 0.15% (n = 340,000); in the data active means activity change below about -80%; inconclusive means between about -30% and that limit;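 further: parasites exposed to compound for two days anaerobically before the ATP read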
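Anaerobic 48 hrs incubation at 37 deg C of 100 trophozoites/well with test compounds; ATPLite 1-Step luminescence, 15-30 min RT, reports cellular ATP as viability.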
FLuc counter 3 = Nrf2 qHTS screen for inhibitors: Purified Fluc Biochemical Counterscreen for Hit Validation. shares compounds with Nrf2 block. purified firefly luciferase, luminescence inhibition. Potency, µM (highest dose often 57.5 µM), for inactives: at the highest dose activity change, negative = inhibition, most hits filed as inhibitors. actives 4% (n = 1,400); further: potency means the concentration at half of the fitted maximal effect; nearly all actives have a fitted effect of over 65% in size
Target sequence (P08659 whole entry, looked up): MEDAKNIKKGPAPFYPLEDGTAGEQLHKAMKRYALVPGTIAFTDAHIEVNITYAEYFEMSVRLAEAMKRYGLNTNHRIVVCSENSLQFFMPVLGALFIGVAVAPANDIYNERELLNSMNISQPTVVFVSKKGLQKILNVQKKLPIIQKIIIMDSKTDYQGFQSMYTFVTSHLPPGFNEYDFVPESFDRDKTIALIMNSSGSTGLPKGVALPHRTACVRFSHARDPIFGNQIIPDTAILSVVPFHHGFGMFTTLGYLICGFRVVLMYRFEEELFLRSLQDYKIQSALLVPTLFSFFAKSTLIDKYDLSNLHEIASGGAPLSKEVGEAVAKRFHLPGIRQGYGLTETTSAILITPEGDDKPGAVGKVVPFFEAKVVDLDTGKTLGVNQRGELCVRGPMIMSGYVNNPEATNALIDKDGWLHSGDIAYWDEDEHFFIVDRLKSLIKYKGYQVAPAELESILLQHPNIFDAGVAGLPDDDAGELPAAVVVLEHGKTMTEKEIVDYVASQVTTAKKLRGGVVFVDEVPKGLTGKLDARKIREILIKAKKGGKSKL
A549 tox-2 = Nrf2 qHTS screen for inhibitors: A549 ARE-Fluc Cytotoxicity Counterscreen for Hit Validation | shares compounds with Nrf2 block | A549 ARE-Fluc cells, cytotoxicity counterscreen | Potency, µM (highest dose often 46.1 µM), for the others: at the highest dose activity change, negative = cytotoxicity, usual class: inhibitors | actives 2% (n = 1,400);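 further: potency means the concentration at half of the fitted maximal effect; cells exposed to compounds for 18 to 24 hours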
ARE-Fluc inh = Nrf2 qHTS screen for inhibitors: Nrf2 A549 ARE-Fluc Confirmation Assay for Hit Validation; A549 ARE-firefly luciferase reporter, luminescence; actives 74% (n = 1,400); shares compounds with Nrf2 block; Potency, µM (doses to about 46.1 µM), inactives show at the top dose activity change, negative = inhibition, usual class: inhibitors; further: potency means the concentration at half of the fitted maximal effect; nearly all actives have a fitted effect of over 65% in size
* hit, by the source's call; i = inactive; u = inconclusive; x = not tested or not shown. Unless noted, the call rests on the fitted dose curve; in most records, active means well fitted curve in the direction sought with a large enough effect; inconclusive means small, poorly fitted or top-dose-only effect, or another doubt; inactive means no such curve, though single readings can be large; an effect the other way counts as inactive or inconclusive. Unless noted, on the % scale 0 is the no-effect control and ±100 the full control effect.

SMILES	KB-V1 MDR tox	A549 tox-1	PI4K2A inh	KB-3-1 tox	Nrf2 block	Giardia kill	FLuc counter 3	A549 tox-2	ARE-Fluc inh
C[C@@H]1O[C@@H](O[C@@H]2C=C3CC[C@@H]4[C@@H](CC[C@]5(C)[C@H](c6ccc(=O)oc6)CC[C@@]45O)[C@@]3(C)CC2)[C@H](O)[C@H](O)[C@H]1O	0.92µM*	x	x	0.012µM*	x	x	2%	u	0.01µM*
CC(C(=O)c1ccccc1)N(C)C (stereo not given)	x	x	-1	x	x	x	x	x	x
CCC(CC)(CNC(=O)CCCO)c1cccc(OC)c1	x	x	1	x	x	x	x	x	x
Cc1cc([N+](=O)[O-])c2ccccc2[n+]1[O-]	0.52µM*	u	-3	0.92µM*	4.1µM*	-88*	-21%	-8%	6.5µM*
CC1Oc2cc3c(-c4c(O)cc(O)c5c(O)c6c(cc45)OC(C)C(C)C6=O)c(O)cc(O)c3c(O)c2C(=O)C1C (stereo not given)	u	u	-21	u	4.6µM*	-82*	1%	-17%	9.2µM*
O=C(NC(O)C(Cl)(Cl)Cl)NC(O)C(Cl)(Cl)Cl (stereo not given)	x	x	1	x	x	x	x	x	x
C[C@@H]1O[C@@H](O[C@H]2C[C@@H](O)[C@]3(CO)[C@@H]4C(CC[C@]3(O)C2)[C@@]2(O)CC[C@H](C3COC(=O)C3)[C@@]2(C)C[C@H]4O)[C@H](O)[C@H](O)[C@H]1O (stereo not given in full)	1.8µM*	u	0	1.2µM*	0.21µM*	-2	0%	u	1.2µM*
Cc1ccc(Cl)cc1NC(=O)N(Cc1ccc2c(c1)OCO2)C1CCN(Cc2ccccc2)CC1	u	-24%	3	i	-10%	x	x	x	x
CC1CCC/C=C/C2CC(O)CC2C(O)/C=C/C(=O)O1 (stereo not given)	u	u	0	u	0.26µM*	-10	3%	u	x
C[C@H]1CCC/C=C/C2C[C@H](O)CC2[C@H](O)/C=C/C(=O)O1 (stereo not given in full)	0.41µM*	u	4	0.026µM*	0.15µM*	18	0%	u	x
COc1cc2cc(C(=O)N3CC(COS(C)(=O)=O)c4ccc(O)cc43)[nH]c2c(OC)c1OC (stereo not given)	0.0092µM*	u	14	u	0.058µM*	-14	-19%	u	u
COC(=O)C1=C(c2cccc(OCc3ccccc3)c2)C[C@@H]2CC[C@H]1N2C(=O)NCc1cc(C)oc1C(F)(F)F	u	-11%	-1	u	u	6	3%	-17%	u
N#Cc1ccccc1Cn1cc(C(=O)c2cccs2)c2ccccc21	u	-2%	3	i	u	5	x	x	x

From PubChem
